Laboratory results as given in article PMC5540273 (PLoS ONE, 2017).

Test system: ACVR2A
Settings: concentration: 1 μM, replicates: in singlicate; n = 1
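Also: KINOMEscan kinase panel screen.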

| SMILES | %Inh [%] |
| --- | --- |
| COc1ccc(NC(=O)c2ccoc2)cc1-c1ccc(C(=O)NCC2CC2)cc1 [GW810437] | 0 |
| CC(=O)Nc1cn2nc(Oc3cccc(NC(=O)c4cccc(C(F)(F)F)c4)c3)ccc2n1 | 0 |
| Cc1ccc(C)c(NC(=O)Nc2ccc(C)c(-c3ccc(C(=O)Nc4ccncc4)cc3)c2)c1 [GSK1398473] | 0 |
| CN(C)c1ncnc2nc[nH]c12 [SKF-31736] | 0 |
| Cc1ccc(O)cc1Nc1ccnc2cc(-c3ccc(CN4CCCCC4)o3)ccc12 [GW557777] | 18 |
| Cl.Cl.NCC(NC(=O)c1cc(-c2cccnc2)c(-c2ccnc3[nH]ccc23)s1)c1ccccc1 (stereo not shown) [GSK1323434] | 0 |
| CC(C)NCC(Cc1ccccc1)NC(=O)c1cc(Br)c(-c2ccnc3[nH]ccc23)s1.Cl.Cl (stereo not shown) [GSK1383281] | 0 |
| COc1cccc(NC(=O)NCCNc2ccnc(Nc3ccc(F)cc3)n2)c1 [GSK1379879] | 0 |
| Cc1cc(-c2ccnc(Nc3cccc(C#N)c3)n2)cc(C)c1O [GSK1440913] | 8 |
| Cc1ccc(O)cc1Nc1ccnc2ccc(C(C)(C)C)cc12 [GW856805] | 8 |
| O=C(Nc1n[nH]c2nc(-c3ccccc3)ccc12)C1CC1 [SB-708999] | 9 |
| Cl.Cl.NC(CNC(=O)c1cc(Br)c(-c2ccnc3[nH]ccc23)s1)c1ccccc1 (stereo not shown) [GSK1322949] | 0 |
| Cn1cc(-c2cnc(N)c3c(-c4ccc5c(c4)CCN5C(=O)Cc4ccccc4)csc23)cn1 [GSK2593074] | 0 |
